# Results from the supplement of paper PMC6555819.
# Key:
# Test in all cases: PBM binding z-score (relative to random genomic background probes); higher = stronger binding; sequences stand for … in GC…GCGATTGACAGCGTAGAATGAAGG
# [1] = test system: RARb homodimer (NR concentration 270 nM)
# Outline: (§1)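 Ligand-free nuclear receptor dimers were applied to custom Agilent 4×180K protein-binding microarrays whose double-stranded probes carried direct-repeat seeds, single-nucleotide variants, half-site ablations and random human genomic background sequences in 34-nt variable regions. Incubation lasted 1 h. Binding z-scores were computed against the random background probes from regression-normalized fluorescence.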
# [2] = test system: RARg:RXRa (NR concentration 270 nM, RXRa partner concentration 90 nM)
# Outline: as §1
# [3] = test system: RARg homodimer (NR concentration 270 nM)
# Outline: as §1
# [4] = test system: RXRa DBDmut IVT, anti-RXR (DBD mutation: RXRa K156A/R161A, NR concentration 90 nM)
# Outline: as §1
# [5] = test system: RXRa homodimer (NR concentration 180 nM)
# Outline: as §1
# [6] = test system: THRa:RXRa (NR concentration 90 nM, RXRa partner concentration 90 nM)
# Outline: as §1
# [7] = test system: THRa homodimer (NR concentration 90 nM)
# Outline: as §1
# [8] = test system: VDR homodimer (NR concentration 270 nM)
# Outline: as §1
Sequence,PBM binding z-score [1],PBM binding z-score [2],PBM binding z-score [3],PBM binding z-score [4],PBM binding z-score [5],PBM binding z-score [6],PBM binding z-score [7],PBM binding z-score [8]
CGCCCAAGGTCAGAGAGGTCAGTGAATGCCGAGT,5.43,6.31,6.93,3,5.42,4.15,2.33,5.31
ACAGACAGGTGATGAAGGTAACACAGGCTATCAT,0.929,0.674,0.747,-0.108,0.817,0.695,0.246,0.22
AGAACGAGAGCAATGAGTTGATAGCACGGGTGGC,-0.971,-0.154,-0.0386,-0.0984,0.0785,-0.86,-1.05,0.253
CCGAGTAGGTTATGGGGCATTCACGCAACGGTGA,0.898,0.542,0.597,-0.117,0.816,0.155,-0.0267,0.416
CATACAGGGTCAGCTAGGCCAGAGTAGGGACGGC,3.14,4.44,4.26,1.44,4.42,3.1,0.753,1.32
ATACCAAGATGATCGTGAGGTCGTTGATACTAAC,1.17,0.596,0.434,0.473,0.929,2.39,1.81,2.77
TCTTGTGGATCAACAGGAGGTTAAGAAAGATCGA,0.619,1.18,0.266,0.248,0.985,1.01,-0.626,0.119
CATAGCAGGCCAGGGTCACTCAAGCATTTCGCTT,3.09,3.13,2.89,0.718,3.61,3.07,1.43,1.81
CCAACTGGGGCAAAGGTTACCATACTCAGTACGA,2.56,3.77,2.06,0.365,4.41,1.84,0.0572,0.0335
TATACAGGGTCAAAGCCCAGAGTACGAATGTCGA,2.97,5.26,4.63,3.03,5.9,3.23,0.46,2.85
CCAGCCAGGTGAGAAGGTAACTCAGCCTCGATTA,0.235,0.0253,0.00676,-0.801,0.0434,0.621,0.306,-0.441
CCTAGTTGCTCAGGAGGTCACACACCGGATATGA,4.04,4.26,3.65,1.26,4.71,3.75,2.69,2.65
ATATGTAGGTTACATCCGGATCATTCAGGCTATG,0.614,1.02,1.25,0.718,1.24,1.3,0.394,0.331
CTCGAAAGGTCGTGCTCAGGTGAGAATACCAAAC,2.73,5.24,4.09,2.05,4.93,4.12,1.14,0.913
